Data on 44 sequences can be found in PMC7819943, “Rice protein-binding microarrays: a tool to detect cis-acting elements near promoter regions in rice”.

In all, about 68,000 sequences were measured (“fluorescence intensity (a.u.)”: median about 9,100, highest 2% from about 16,000 on). This is one part of a sample in which the highest values are shown more often than they occur.

The target of this test is OsWRKY34 (Oryza sativa, UniProt Q0JBA9 1-250). The test can be described thus: protein-binding microarray (RPBM); PBS, 2% BSA, 51.3 ng/ul salmon testes DNA, 50 uM zinc acetate, 200 nM TF, 25 C, 1 h; high values mean tight binding. Conditions: protein: recombinant; tags: N-terminal polyhistidine and DsRed monomer fusion (pET32a); label: CyDye5-dUTP incorporated in the synthesized complementary strand; 3' TTTTT single-stranded linker to array surface; dsDNA, one strand shown. The procedure, abridged: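 In PBS with 2% BSA, salmon testes DNA and 50 µM zinc acetate, 200 nM protein was incubated on a custom Agilent array at 25 °C for 1 h and then washed off. The array had been made double-stranded by primer extension with Cy5-dUTP and blocked with 2% BSA. The proteins were transcription factors fused N-terminally to polyhistidine and DsRed, expressed in E. coli BL21-CodonPlus and purified on Ni–NTA. The binding signal is per-feature fluorescence intensity (arbitrary units) from an Axon 4000B scanner.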
Sequence of OsWRKY34 (Q0JBA9 entry or part of it): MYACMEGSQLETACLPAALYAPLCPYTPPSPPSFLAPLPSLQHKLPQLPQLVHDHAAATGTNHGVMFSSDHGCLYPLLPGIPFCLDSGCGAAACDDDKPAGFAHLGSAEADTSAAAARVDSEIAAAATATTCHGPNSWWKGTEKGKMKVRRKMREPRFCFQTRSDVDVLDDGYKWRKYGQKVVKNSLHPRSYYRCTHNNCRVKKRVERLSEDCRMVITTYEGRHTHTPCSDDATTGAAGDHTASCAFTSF
As to “TCCTCCTTTCTCGCTCTCGCTCTGTCCGATCGGAGCCATGCGGAGTCACCTAGTGCAG”, the binding signal was 8490 fluorescence intensity (a.u.).
Then “GGAGAGGAGCGGGCGGGTTGGTGTTGGGAAGGGAGGGATGCGGAGTCACCTAGTGCAG”, with 18200 fluorescence intensity (a.u.); and “CCTCCTTGTTGCGGTCGTCTTTCGCTCTATCTTCCTTGTCCGGAGTCACCTAGTGCAG”, with 11100 fluorescence intensity (a.u.); and “ACCTATCTTTCTCTATTTTTTATTTTTTTAGCGAAACACACGGAGTCACCTAGTGCAG”, with 9780 fluorescence intensity (a.u.).
For the sequence “TGGATTTGGCGGCGGCGGCGGCTTCGAGGGGAGGGGCTCTCGGAGTCACCTAGTGCAG”, the binding signal was 15300 fluorescence intensity (a.u.).
In the case of “GTCGGGGAGGTCGGGGTCAGGGAGGTCGGGGCCGGTGATGCGGAGTCACCTAGTGCAG”, the binding signal is 18900 fluorescence intensity (a.u.).
For the sequence “GGAGGTGGGGATGGTGGGAGGTTTTGGTTTGGTAAAATAGCGGAGTCACCTAGTGCAG”, the binding signal was 19800 fluorescence intensity (a.u.).
As for “GTGGCGGCGGGTGGGGCCCATCTCATGGCTGCTGCCTCTGCGGAGTCACCTAGTGCAG”, the binding signal is 10800 fluorescence intensity (a.u.).
As to “CGGGAGGGCGAGAGGGTTTTCGGAGCGGGAGGGGAAGATGCGGAGTCACCTAGTGCAG”, the binding signal was 15200 fluorescence intensity (a.u.).
Consider “GTGAAGTGTGGTTTAAAAATGGTTGCCTGGTCACTTTATCCGGAGTCACCTAGTGCAG”, for which the binding signal is 9020 fluorescence intensity (a.u.).
As to “TATTTGATGCCGTTGACTTTTTTAAATATGTTTGACCGTTCGGAGTCACCTAGTGCAG”, the binding signal was 20900 fluorescence intensity (a.u.).
For the sequence “AACTTTTTCATGTCACTTCACTTTTTTTTGTTAGCAGCCTCGGAGTCACCTAGTGCAG”, the binding signal is 11200 fluorescence intensity (a.u.).
With “GAGGAGGAGGAGGAGGAGGAGGAGGATGCGGGTGGTGGTGCGGAGTCACCTAGTGCAG”, the binding signal was 10500 fluorescence intensity (a.u.).
Then “GCAATTTGCCTCTTTGTTCCTCATAGTCCAGACACAATTCCGGAGTCACCTAGTGCAG”, with 9840 fluorescence intensity (a.u.); and “CCTCGAGCTGTGCACGGCTGGTTCGTCTCGCGCCGCTTATCGGAGTCACCTAGTGCAG”, with 10900 fluorescence intensity (a.u.).
On to “CCATCTGTCATATTTGTCATCGTTGACTTTTTTAAATATACGGAGTCACCTAGTGCAG”, for which the binding signal was 13600 fluorescence intensity (a.u.).
Then “CAACCCCTTACTTCATCACCTACTCATGTCAACACATAGCCGGAGTCACCTAGTGCAG”, with 8850 fluorescence intensity (a.u.); and “CATTCACAACATCAAATTACATCTGCAGAGAGATCGCTCGCGGAGTCACCTAGTGCAG”, with 33900 fluorescence intensity (a.u.).
Consider “ATTTTGTGTTTTTGTGGTGGTAATATTGTTTTTGAGTTCTCGGAGTCACCTAGTGCAG”, for which the binding signal is 9700 fluorescence intensity (a.u.).
The figure for “GGGTTTTGGAGTGGTGGTGGTGGAGGATTGGAGTTGGGGTCGGAGTCACCTAGTGCAG” is 11600 fluorescence intensity (a.u.); for “CATCAGTACAGGCCCAACTTAAAAATTGCTCGGCCCATTTCGGAGTCACCTAGTGCAG” it is 8850 fluorescence intensity (a.u.); for “ATCCACTCCAGTCCCGTCCCGTTTCCTTGCTGCCCGGCCGCGGAGTCACCTAGTGCAG” it is 9660 fluorescence intensity (a.u.).
Turning to “CCTCCATTCTTCAGTTTTAATGCATCCTCTTCATCACTTCCGGAGTCACCTAGTGCAG”, the binding signal is 11800 fluorescence intensity (a.u.).
On to “CCTCGCCGAAGCCTCTCTACCTCTGTGTGTCTCTCTCTCCCGGAGTCACCTAGTGCAG”, for which the binding signal is 8120 fluorescence intensity (a.u.).
In the case of “TGGTGTAGGGTTATGATTGGATGAGTAGTGGAGGTAGGTACGGAGTCACCTAGTGCAG”, the binding signal was 9780 fluorescence intensity (a.u.).
“ATTTTGATTTTTGCAATCACCACCCCGCGCGGCGCAAACACGGAGTCACCTAGTGCAG”: the binding signal was 8880 fluorescence intensity (a.u.).
With “TCTCTTCTCTTTCTCTCCTCTCTTTTTGCCGCCGCTCGAGCGGAGTCACCTAGTGCAG”, the binding signal was 8900 fluorescence intensity (a.u.).
Consider “CTCCCGTCAGTTGACCGTGTGTTGACCGTTAATTCTCAAGCGGAGTCACCTAGTGCAG”, for which the binding signal was 17500 fluorescence intensity (a.u.).
On to “AAATCTTGGGTTTATGTGGGCGACGATGTCGGTTTGGAAACGGAGTCACCTAGTGCAG”, for which the binding signal is 8060 fluorescence intensity (a.u.).
The figure for “TATTAGTGGTATATATCCCTATCAGTCATTCTGCTTGCTTCGGAGTCACCTAGTGCAG” is 9260 fluorescence intensity (a.u.).
Regarding “CTCCCTCCCACTCCCCTTTTCGTAATTCCTTCCGCGCTTTCGGAGTCACCTAGTGCAG”, the binding signal is 8150 fluorescence intensity (a.u.).
For “GCTAGCGCTGGAATGGTCCTACTTCTTTCATTTACAACATCGGAGTCACCTAGTGCAG”, the binding signal is 8690 fluorescence intensity (a.u.).
Then “TGTCACATTTTTCGTCGTCTCCATCTTCATCTTCTTGTCGCGGAGTCACCTAGTGCAG”, with 11200 fluorescence intensity (a.u.); and “CCGCTCTCCTACTGCTCGGCCAACCAGTCATGCACACATACGGAGTCACCTAGTGCAG”, with 8790 fluorescence intensity (a.u.); and “GGTTCTGTTCTATATACTCCGACACCATACTGATTAGTCTCGGAGTCACCTAGTGCAG”, with 10900 fluorescence intensity (a.u.).
The figure for “CACATGTCATTGTCACACACACGCGCGCCCCATTGGACATCGGAGTCACCTAGTGCAG” is 9860 fluorescence intensity (a.u.); for “TAGCTGTTTGGTCTTGCTGGTGGTGGTGGGTGAGTGTTGGCGGAGTCACCTAGTGCAG” it is 11200 fluorescence intensity (a.u.).
Regarding “CGGAGAGGGAGGGGAGCTAGGGTTTTTCGGGGCGGGGATGCGGAGTCACCTAGTGCAG”, the binding signal was 27600 fluorescence intensity (a.u.).
Turning to “CAACGGCGGTGGCGGCGGCGGCGGCGGCGGGGCGGCGTCGCGGAGTCACCTAGTGCAG”, the binding signal is 8370 fluorescence intensity (a.u.).
“TTGGGTGGAGGATTTGGAATTTGACCGGTTGACTTAGGGTCGGAGTCACCTAGTGCAG”: the binding signal was 11900 fluorescence intensity (a.u.).
Regarding “CACACGCTACCCCGACTCGTCGCCTTCGCCTTGCTCGTCTCGGAGTCACCTAGTGCAG”, the binding signal is 18000 fluorescence intensity (a.u.).
As for “CTCGTCGTCTCCTCCGCTCCTTGCGCCATCTCGCGGCTGACGGAGTCACCTAGTGCAG”, the binding signal was 11500 fluorescence intensity (a.u.).
With “GCATAACTAATGGTCTGTTTACTTTGATGGCATTTTCAATCGGAGTCACCTAGTGCAG”, the binding signal was 9570 fluorescence intensity (a.u.).
As to “TTTACATATAATTTTCTTTAGGGTTTTATAGCTTTTTTAACGGAGTCACCTAGTGCAG”, the binding signal was 8600 fluorescence intensity (a.u.).
